The values below come from PubChem BioAssay (NCATS).

Test [1] has as its system Zika virus NS2B-NS3 protease. Description: Primary screen GU AMC qHTS for Zika virus inhibitors (AID 1347154).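 Further: 0% = no-inhibitor control and -100% = no-enzyme control; nearly all actives have a fitted effect of over 70% in size.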 An outline of the steps:
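Unlinked Zika NS2B hydrophilic domain/NS3 protease domain noncovalent complex (25 nM final) in 10 mM Tris-HCl pH 8.0, 0.01% Tween 20, with AMC peptide substrate. Fluorescence (ex 340, em 450 nm) change over 15 min, room temperature; percent inhibition fitted to 4-parameter Hill equation.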
For orientation: qHTS replaces the single test concentration by a dilution series.

A short description of test [2]: Primary qHTS for small molecule stabilizers of the endoplasmic reticulum resident proteome: Secreted ER Calcium Modulated Protein (SERCaMP) assay (AID 1508630). Further: on the % scale 0 is the no-effect control and ±100 the full control effect. The essentials: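 The SH-SY5Y reporter protocol was run at 3 concentrations up to 38.3 uM (primary) or 11 concentrations (follow-up): 16 h compound, 100 nM thapsigargin for 4 h, then extracellular luciferase luminescence.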

A short description of test [3]: AP1 Signaling Pathway (AID 357; active means well fitted curve in either direction with a large enough effect, not every such curve was filed as active;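 further: ME-180 reporter cells stimulated with EGF at its EC50 level; on the % scale 0 is the no-effect control and ±100 the full control effect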). To be noted: ME-180 AP-1-bla reporter, EGF-induced, beta-lactamase ratio, 5 h. The essentials: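 Titration-series screen for positive or negative modulators of EC50 EGF-induced signaling in ME-180 cells carrying an AP-1-driven beta-lactamase reporter. After 5 hours at 37 degrees Celsius, CCF4 460nm/530nm emission ratio gave %Activity; AC50 values derived.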

The target in test [4] is Cytochrome P450 1A2 (Homo sapiens) (UniProt P05177). Put plainly: p450-cyp1a2 (AID 410; calls by dose curve;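 further: -100% = full effect of reference inhibitor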). An outline of the steps:
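O-Demethylation of luciferin 6' methyl ether by human CYP1A2 is monitored as luciferase luminescence. Substrate sits at Km (100uM); enzyme is 20nM. Values are scaled to 57 uM furafylline as maximal inhibition.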

Test [5] is described as follows: NFAT Signaling Pathway (AID 444; active means well fitted curve in either direction with a large enough effect, not every such curve was filed as active;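 further: carbachol stimulus at about its EC50 of 1 µM final; on the % scale 0 is the no-effect control and ±100 the full control effect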). Particulars: Jurkat NFAT-bla M1, carbachol, beta-lactamase ratio, 5 h. An outline of the steps: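 Jurkat cells carrying an NFAT-driven β-lactamase reporter and co-transfected muscarinic M1 receptor were treated with compound plus carbachol (1 uM final, an EC50 level) for 5 h at 37 °C. CCF4 loading followed for 1 h at RT; 460/530 nm ratio gave %activity.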

The nature of test [6]: Stat Signaling Pathway (AID 446; active means well fitted curve in either direction with a large enough effect, not every such curve was filed as active;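 further: ME-180 cervical cancer cells given 40 pM IL-6 alongside compound; SIE-controlled beta-lactamase reporter measured as 460/530 nm FRET emission ratio; on the % scale 0 is the no-effect control and ±100 the full control effect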). Particulars: ME-180 (cervical carcinoma) SIE beta-lactamase reporter, IL-6 stimulated, 5 h. An outline of the steps:
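Compound effects on IL-6-induced STAT reporter activity were measured in ME-180 cells. After overnight culture, cells were co-treated with 40 pM IL-6 for 5 hrs before beta-lactamase substrate loading at room temperature.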

For test [7], the target named is Glucocorticoid receptor (Homo sapiens) (UniProt P04150). Put plainly: GR-GFP Redistribution (AID 450;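 active means compounds whose dose series gives a full or clear partial fitted curve of increased nuclear translocation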; further: potency means the concentration at half of the fitted maximal effect). Particulars: U2OS GR-GFP nuclear translocation, laser cytometry, 2 h.
Sequence of Glucocorticoid receptor (Homo sapiens) (P04150 whole entry, looked up, the tested form may be a part): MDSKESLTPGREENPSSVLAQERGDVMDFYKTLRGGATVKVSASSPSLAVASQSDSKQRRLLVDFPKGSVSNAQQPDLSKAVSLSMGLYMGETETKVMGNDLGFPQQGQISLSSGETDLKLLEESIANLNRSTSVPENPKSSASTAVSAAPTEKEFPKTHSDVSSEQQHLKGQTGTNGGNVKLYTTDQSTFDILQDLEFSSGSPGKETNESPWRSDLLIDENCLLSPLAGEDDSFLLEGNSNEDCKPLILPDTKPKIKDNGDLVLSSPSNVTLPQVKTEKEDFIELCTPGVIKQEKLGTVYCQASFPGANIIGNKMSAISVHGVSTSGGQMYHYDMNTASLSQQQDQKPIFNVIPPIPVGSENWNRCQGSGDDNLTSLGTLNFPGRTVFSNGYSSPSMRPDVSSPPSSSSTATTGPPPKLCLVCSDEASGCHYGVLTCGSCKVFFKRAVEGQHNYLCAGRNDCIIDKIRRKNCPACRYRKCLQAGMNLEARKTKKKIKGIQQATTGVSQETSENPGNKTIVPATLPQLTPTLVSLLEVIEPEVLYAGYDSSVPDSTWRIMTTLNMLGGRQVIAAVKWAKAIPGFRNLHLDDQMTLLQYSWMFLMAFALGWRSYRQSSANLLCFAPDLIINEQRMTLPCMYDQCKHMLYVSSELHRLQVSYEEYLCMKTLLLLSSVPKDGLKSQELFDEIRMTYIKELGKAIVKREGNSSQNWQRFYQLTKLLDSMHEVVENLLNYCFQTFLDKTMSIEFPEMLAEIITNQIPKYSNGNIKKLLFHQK
For test [8] the target is unchanged. Put plainly: GR-EFC Redistribution (AID 451; calls by dose curve; further: potency means the concentration at half of the fitted maximal effect). To be noted: CHO-K1 GR-EFC translocation, beta-gal luminescence, 2 h. The essentials: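 CHO-K1 cells stably expressing nuclear-localized β-gal enzyme acceptor and GR fused C-terminally to the enzyme donor fragment; ligand-driven nuclear translocation restores β-gal by complementation. Compounds titrated up to 46 uM final, 2 h at 37 °C; luminescence read.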

The target in test [9] is Mitogen-activated protein kinase 10 (Mus musculus) (UniProt Q61831). Description: JNK3 AlphaScreen Assay (AID 530; active means well fitted curve in either direction with a large enough effect, not every such curve was filed as active). An outline of the steps: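 Phosphorylation of biotinylated GST-cJun(1-79) at Ser73 is measured by AlphaScreen proximity luminescence. Enzyme is JNK3 in HepG2 lysates activated with interleukin-1beta and tumor necrosis factor alpha; ATP is 10 uM final.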
The target in test [10] is 3',5'-cyclic-AMP phosphodiesterase 4B (Homo sapiens) (UniProt Q07343). Description: qHTS Assay for Inhibitors of PDE-IV (AID 607; active means well fitted activation curve with a large enough effect in the main read-out, with a control signal flat, not every such curve was filed as active; further: % of control where 0% means no effect). The essentials:
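ACTOne HEK293 cells carry a modified cAMP-gated CNG channel and express endogenous PDE4; plated 1000 cells/well, compounds up to 22.9 uM final. Membrane-potential dye fluorescence (ex 535/em 590) was read; parental cells received 10 uM forskolin + 100 uM RO 20-1724.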

Test [11] addresses Guanine nucleotide-binding protein G(i) subunit alpha-1 (Homo sapiens) (UniProt P63096). Put plainly: qHTS Assay for Inhibitors of RGS12 GoLoco Motif Activity (Green Fluorophore) (AID 879).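 Further: 0% = labeled peptide with Gαi1 and full inhibition = labeled peptide alone without protein; negative values mean loss of peptide binding seen as reduced polarization.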 The essentials:
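A drop in FITC polarization marked displacement of the FITC-tagged RGS12 GoLoco peptide (10 nM) from Gαi1 (50 nM). Compounds were incubated 10 min at room temperature in Tris pH 7.5 buffer containing 150 mM NaCl, 0.1 mM GDP and 0.05% NP40; unlabeled peptide titration served as control.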

The target in test [12] is Cytochrome P450 2C9 (Homo sapiens) (UniProt P11712). Put plainly: qHTS Assay for Inhibitors and Substrates of Cytochrome P450 2C9 (AID 883). Further: on the % scale 0 is the no-effect control and ±100 the full control effect; nearly all actives have a fitted effect of over 60% in size. The essentials:
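A luminogenic readout tracked human CYP2C9 (10nM) converting deoxyluciferin (100uM, at KM) in 25mM KPO4 during 60 min at 37C with regenerated NADPH. Values normalized to 57uM sulphaphenazole as complete inhibition.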

In test [13] the target is Cytochrome P450 3A4 (Homo sapiens) (UniProt P08684). Description: qHTS Assay for Inhibitors and Substrates of Cytochrome P450 3A4 (AID 884). Further: on the % scale 0 is the no-effect control and ±100 the full control effect; nearly all actives have a fitted effect of over 50% in size. An outline of the steps: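 Luminescent readout of luciferin produced by CYP3A4 (20 nM) dealkylation of Luciferin-PPXE, 25 uM (its KM). NADPH-driven reaction ran 60 min at RT after 10 min compound preincubation; data scaled to 57 uM ketoconazole as 100% inhibition.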

Test [14] concerns the target Cytochrome P450 2D6 (Homo sapiens) (UniProt P10635). Put plainly: qHTS Assay for Inhibitors and Substrates of Cytochrome P450 2D6 (AID 891).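 Further: luciferin methyl ether substrate demethylated by CYP2D6 with NADPH regeneration; on the % scale 0 is the no-effect control and ±100 the full control effect; nearly all actives have a fitted effect of over 60% in size.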 An outline of the steps:
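Luminescent read-out of luciferin formed by 5 nM human CYP2D6 demethylating 30 uM Luciferin-ME EGE (Km level) over 60 min at room temperature after NADPH regeneration addition. Data normalized to full inhibition by 1.43 uM quinidine.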

Test [15] deals with Cytochrome P450 2C19 (Homo sapiens) (UniProt P33261). Description: qHTS Assay for Inhibitors and Substrates of Cytochrome P450 2C19 (AID 899). Further: on the % scale 0 is the no-effect control and ±100 the full control effect; nearly all actives have a fitted effect of over 60% in size. The essentials: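 NADPH-dependent conversion of Luciferin-H EGE (10uM, at KM) by 5nM enzyme in 50mM KPO4, 60 min at 37C following 10 min compound preincubation. Stopped with luciferin detection buffer; luminescence read after 20 min.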
Sequence of Cytochrome P450 2C19 (Homo sapiens) (P33261 whole entry, looked up): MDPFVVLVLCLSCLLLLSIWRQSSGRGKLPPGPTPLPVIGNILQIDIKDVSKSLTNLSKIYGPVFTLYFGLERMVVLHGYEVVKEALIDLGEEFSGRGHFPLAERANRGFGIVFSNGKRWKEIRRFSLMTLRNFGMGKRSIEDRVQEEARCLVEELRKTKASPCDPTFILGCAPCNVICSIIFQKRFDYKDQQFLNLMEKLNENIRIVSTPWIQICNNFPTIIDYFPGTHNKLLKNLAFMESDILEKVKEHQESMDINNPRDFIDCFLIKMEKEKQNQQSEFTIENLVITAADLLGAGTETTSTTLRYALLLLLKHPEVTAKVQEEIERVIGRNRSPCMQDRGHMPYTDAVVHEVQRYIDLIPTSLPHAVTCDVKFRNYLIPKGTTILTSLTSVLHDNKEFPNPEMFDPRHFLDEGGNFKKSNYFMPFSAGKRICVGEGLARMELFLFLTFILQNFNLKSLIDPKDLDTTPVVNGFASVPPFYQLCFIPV

A short description of test [16]: Confirmation and Secondary Assay for Modulators of Hemoglobin Beta Chain Splicing at IVS2 654 locus (AID 910).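 Further: per-well total GFP intensity by laser scanning cytometry after 2-day treatment; % of control where 0% means no effect.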 An outline of the steps:
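HeLa cells stably carrying EGFP interrupted by mutant beta-globin IVS2-654 intron (CMV-driven) were treated with compound for 2 days at 37C; corrected splicing was scored as total peak GFP intensity per well (488 nm excitation, 500-520 nm emission).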

Test [17] in a line: qHTS Assay for Identification of Small Molecule Agonists for Thrombopoietin (TPO) Signaling Pathway (AID 917). Further: on the % scale 0 is the no-effect control and ±100 the full control effect. An outline of the steps:
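Quantitative HTS for pathway activators: compounds were pin-transferred onto IL-3-starved Ba/F3 cells expressing human TPO receptor, TPO was added at its EC50 (26 pM final), and after 24 hrs at 37 C reporter luciferase was measured.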

The nature of test [18]: Confirmation and Secondary Assay for Modulators of Hemoglobin Beta Chain Splicing at IVS2 705 locus (AID 930).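 Further: HeLa cells stably expressing the EGFP-705 splicing reporter; GFP fluorescence per well restored by corrected splicing of the IVS2-705 intron in EGFP; % of control where 0% means no effect.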 The essentials:
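Assay measures total GFP intensity per well in HeLa EGFP-705 cells after 2 days with compound; mis-splicing normally truncates EGFP, so fluorescence indicates corrected splicing.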

The target in test [19] is Muscarinic acetylcholine receptor M1 (Rattus norvegicus) (UniProt P08482). Description: qHTS Assay for Antagonists of Acetylcholine Muscarinic M1 Receptor: Kinetic Measurement of Intracellular Calcium Response (AID 943).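 Further: Fluo-4 calcium signal as peak divided by basal fluorescence over 4 min; nearly all actives have a fitted effect of over 75% in size.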 The essentials: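 Antagonism is measured as inhibition of the carbachol-evoked calcium rise in CHO cells transfected with rat M1. Cells are dye-loaded, exposed to compound for 10 min, then stimulated with 100 nM carbachol (EC80).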
Sequence of Muscarinic acetylcholine receptor M1 (Rattus norvegicus) (P08482 whole entry, looked up): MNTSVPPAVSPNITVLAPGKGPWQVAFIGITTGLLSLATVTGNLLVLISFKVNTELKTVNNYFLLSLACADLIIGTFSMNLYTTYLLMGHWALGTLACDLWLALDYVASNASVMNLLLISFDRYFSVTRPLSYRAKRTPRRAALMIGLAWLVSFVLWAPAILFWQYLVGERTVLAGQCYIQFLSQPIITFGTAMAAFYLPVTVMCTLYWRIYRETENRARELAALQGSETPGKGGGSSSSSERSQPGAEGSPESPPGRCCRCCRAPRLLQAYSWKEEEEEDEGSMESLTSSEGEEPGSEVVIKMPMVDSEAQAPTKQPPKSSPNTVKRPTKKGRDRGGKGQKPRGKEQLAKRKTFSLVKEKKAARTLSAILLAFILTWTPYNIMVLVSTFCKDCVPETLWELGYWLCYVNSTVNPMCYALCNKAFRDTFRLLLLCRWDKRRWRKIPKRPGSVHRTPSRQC

Test [20] has the same target. Description: qHTS Assay for Antagonists of Acetylcholine Muscarinic M1 Receptor: Measurement of IP-One Response (AID 944). Further: nearly all actives have a fitted effect of over 75% in size. The essentials: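 Antagonist mode with rat M1 receptor transfected into CHO cells. Compound is added first for 10 min, carbachol at its EC80 follows for 30 min, and lysis reagents then allow TR-FRET detection of accumulated IP1.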
The target of test [21] is Pyruvate kinase (Leishmania mexicana) (UniProt Q27686). Description: qHTS Validation Assay for Inhibitors of Leishmania Mexicana Pyruvate Kinase (AID 945).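 Further: 0% = DMSO only neutral control wells.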 An outline of the steps:
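Pyruvate kinase activity of E451W LmPYK (0.2 nM) was followed as ATP output after 1 h at room temperature with 0.5 mM PEP and 0.1 mM ADP, detected by PKLight luminescence.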

In test [22] the target is Alpha-galactosidase A (Homo sapiens) (UniProt P06280). Description: Counterscreen for Glucocerebrosidase Inhibitors: qHTS Assay for Human alpha-Galactosidase at pH 4.5 (AID 992). Further: 0% is about no effect. An outline of the steps: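 Citrate buffer pH 4.5, Tween-20 0.005%. Enzyme 2 nM, substrate 80 uM, 20 min RT. Stop pH 10. Fluorescence Ex 365/Em 440. AC50 by Hill fit.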
Sequence of Alpha-galactosidase A (Homo sapiens) (P06280 whole entry, looked up): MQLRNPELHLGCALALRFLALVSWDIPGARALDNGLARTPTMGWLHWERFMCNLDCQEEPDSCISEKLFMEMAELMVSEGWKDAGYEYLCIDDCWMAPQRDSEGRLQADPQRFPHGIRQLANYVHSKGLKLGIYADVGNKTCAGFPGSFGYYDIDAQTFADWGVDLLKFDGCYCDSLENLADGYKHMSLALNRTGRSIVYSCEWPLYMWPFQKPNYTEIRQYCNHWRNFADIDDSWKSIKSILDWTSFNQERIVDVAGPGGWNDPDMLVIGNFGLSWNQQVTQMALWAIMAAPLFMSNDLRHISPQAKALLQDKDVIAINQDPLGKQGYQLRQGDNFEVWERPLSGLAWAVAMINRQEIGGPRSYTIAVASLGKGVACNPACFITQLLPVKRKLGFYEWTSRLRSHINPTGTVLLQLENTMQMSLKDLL
(In general: Counterscreens check selectivity or assay interference.)

Test [23] has as its target alpha-glucosidase (Oryza sativa, rice) (UniProt Q653V4). Put plainly: Counterscreen for Glucocerebrosidase Inhibitors: qHTS Assay for Rice alpha-Glucosidase at pH 5.0 (AID 997).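 Further: 0% = full activity with enzyme and -100% = basal without enzyme.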 The essentials:
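Endpoint fluorogenic assay at pH 5.0: compounds (0.7 nM to 77 uM) titrated against 4 nM rice enzyme and 400 uM 4-MU-alpha-glucoside for 20 min at room temperature; NaOH/glycine stop, read ex 365/em 440 nm, Hill-fitted AC50.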

Test [24] in a line: qHTS Assay for Lipid Storage Modulators (AID 1519; calls by dose curve). To be noted: Drosophila S3 cells, BODIPY lipid droplet/cell ratio, laser cytometry, cells loaded with oleic acid. An outline of the steps: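 Cells seeded at 5,000 per well were treated with compounds over a concentration series and loaded with oleic acid (400 uM, as added). Lipid droplet fluorescence (488 nm excitation, 500-530 nm channel) was read by laser-scanning cytometry and normalized to 20 uM Triacsin C.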

Test [25] deals with Ubiquitin carboxyl-terminal hydrolase 1 (Homo sapiens) (UniProt O94782). Description: Inhibitors of USP1/UAF1: Pilot qHTS (AID 504865).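 Further: rhodamine fluorescence freed from ubiquitin-rhodamine substrate followed over time; top concentration of the series differs between compounds; on the % scale 0 is the no-effect control and ±100 the full control effect; nearly all actives have a fitted effect of over 35% in size.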 The essentials:
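Kinetic fluorescence assay: 1nM USP1/UAF1, 15 min compound preincubation, then 150nM Ub-Rho; 480/540 nm.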

For test [26], the target named is DNA dC->dU-editing enzyme APOBEC-3G (Homo sapiens) (UniProt Q9HC16). Description: qHTS for inhibitors of Vif-A3G interactions: Validation (AID 588379). Further: 0% is about no effect. The essentials: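 Yellow fluorescence (Ex 488, Em 500-530) of Vif-coexpressing HeLa A3G-eYFP cells, scanned by Acumen cytometer, reports blocked A3G degradation. Cells plated at 700/well overnight at 37 deg C before compound addition, then a further overnight compound incubation at 37 deg C.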
Sequence of DNA dC->dU-editing enzyme APOBEC-3G (Homo sapiens) (Q9HC16 whole entry, looked up): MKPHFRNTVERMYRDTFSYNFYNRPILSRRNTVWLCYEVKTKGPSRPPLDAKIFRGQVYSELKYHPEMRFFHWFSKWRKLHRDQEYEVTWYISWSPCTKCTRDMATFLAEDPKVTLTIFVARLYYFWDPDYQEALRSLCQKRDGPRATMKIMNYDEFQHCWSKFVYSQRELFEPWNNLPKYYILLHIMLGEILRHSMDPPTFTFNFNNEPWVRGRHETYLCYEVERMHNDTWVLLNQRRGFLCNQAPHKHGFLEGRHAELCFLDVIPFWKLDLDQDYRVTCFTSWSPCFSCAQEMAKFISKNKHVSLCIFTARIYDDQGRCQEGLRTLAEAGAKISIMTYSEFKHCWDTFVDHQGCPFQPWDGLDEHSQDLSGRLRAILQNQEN

“And” between values parts separate entries of the source, which are not always exact repeats. Equal values may be shown once. Records with an inconclusive call do not appear. The source made the active and inactive calls. Unless noted, the call rests on the fitted dose curve; in most records, active means well fitted curve in the direction sought with a large enough effect; inconclusive means small, poorly fitted or top-dose-only effect, or another doubt; inactive means no such curve, though single readings can be large; an effect the other way counts as inactive or inconclusive.

Sequence of Cytochrome P450 1A2 (Homo sapiens) (P05177 whole entry, looked up): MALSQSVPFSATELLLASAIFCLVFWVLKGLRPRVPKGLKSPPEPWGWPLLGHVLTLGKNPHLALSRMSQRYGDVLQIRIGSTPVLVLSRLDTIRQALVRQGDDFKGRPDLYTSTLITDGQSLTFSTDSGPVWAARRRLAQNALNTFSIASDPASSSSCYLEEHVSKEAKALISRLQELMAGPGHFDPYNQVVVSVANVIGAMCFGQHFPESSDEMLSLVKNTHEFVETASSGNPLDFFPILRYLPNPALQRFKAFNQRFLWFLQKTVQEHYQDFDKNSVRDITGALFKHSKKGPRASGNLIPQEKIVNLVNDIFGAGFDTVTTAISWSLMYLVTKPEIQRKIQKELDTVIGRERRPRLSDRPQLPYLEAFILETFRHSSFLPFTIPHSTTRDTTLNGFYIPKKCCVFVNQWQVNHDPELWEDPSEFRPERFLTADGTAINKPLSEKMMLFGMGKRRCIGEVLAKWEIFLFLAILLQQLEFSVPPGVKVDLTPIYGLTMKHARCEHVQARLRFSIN
Sequence of 3',5'-cyclic-AMP phosphodiesterase 4B (Homo sapiens) (Q07343 whole entry, looked up): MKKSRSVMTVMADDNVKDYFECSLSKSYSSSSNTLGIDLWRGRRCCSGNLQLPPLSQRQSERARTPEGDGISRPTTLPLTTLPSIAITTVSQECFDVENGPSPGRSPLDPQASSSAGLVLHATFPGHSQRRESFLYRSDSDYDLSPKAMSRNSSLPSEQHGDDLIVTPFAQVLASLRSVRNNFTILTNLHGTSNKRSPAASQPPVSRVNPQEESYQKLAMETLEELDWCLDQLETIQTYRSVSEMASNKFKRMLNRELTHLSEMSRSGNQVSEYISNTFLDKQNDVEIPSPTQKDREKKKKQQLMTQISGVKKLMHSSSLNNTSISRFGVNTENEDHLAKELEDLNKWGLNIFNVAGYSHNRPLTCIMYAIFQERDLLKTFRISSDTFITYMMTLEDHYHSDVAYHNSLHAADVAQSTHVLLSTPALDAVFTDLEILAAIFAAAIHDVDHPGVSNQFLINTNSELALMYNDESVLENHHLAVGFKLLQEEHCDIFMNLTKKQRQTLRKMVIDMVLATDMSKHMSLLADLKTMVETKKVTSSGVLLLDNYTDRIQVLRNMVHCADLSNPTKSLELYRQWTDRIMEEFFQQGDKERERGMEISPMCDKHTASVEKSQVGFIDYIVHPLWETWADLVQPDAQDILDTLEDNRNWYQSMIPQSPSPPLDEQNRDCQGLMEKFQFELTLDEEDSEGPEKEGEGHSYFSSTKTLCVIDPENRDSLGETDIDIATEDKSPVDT
Sequence of Pyruvate kinase (Leishmania mexicana) (Q27686 2-499 E452W): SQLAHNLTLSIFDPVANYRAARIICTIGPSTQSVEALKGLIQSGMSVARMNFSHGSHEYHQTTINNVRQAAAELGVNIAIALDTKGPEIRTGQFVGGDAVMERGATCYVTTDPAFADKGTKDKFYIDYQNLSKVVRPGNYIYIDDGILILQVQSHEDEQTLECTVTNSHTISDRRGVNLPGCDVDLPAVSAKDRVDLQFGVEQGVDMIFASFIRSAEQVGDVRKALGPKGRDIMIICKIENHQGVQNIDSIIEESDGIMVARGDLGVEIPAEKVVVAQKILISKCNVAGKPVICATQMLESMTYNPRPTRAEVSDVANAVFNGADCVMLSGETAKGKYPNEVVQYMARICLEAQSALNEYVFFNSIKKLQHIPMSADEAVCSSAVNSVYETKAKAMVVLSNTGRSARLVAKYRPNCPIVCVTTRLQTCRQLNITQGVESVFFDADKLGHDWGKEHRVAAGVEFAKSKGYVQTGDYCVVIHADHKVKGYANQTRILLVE
Sequence of Cytochrome P450 2C9 (Homo sapiens) (P11712 whole entry, looked up): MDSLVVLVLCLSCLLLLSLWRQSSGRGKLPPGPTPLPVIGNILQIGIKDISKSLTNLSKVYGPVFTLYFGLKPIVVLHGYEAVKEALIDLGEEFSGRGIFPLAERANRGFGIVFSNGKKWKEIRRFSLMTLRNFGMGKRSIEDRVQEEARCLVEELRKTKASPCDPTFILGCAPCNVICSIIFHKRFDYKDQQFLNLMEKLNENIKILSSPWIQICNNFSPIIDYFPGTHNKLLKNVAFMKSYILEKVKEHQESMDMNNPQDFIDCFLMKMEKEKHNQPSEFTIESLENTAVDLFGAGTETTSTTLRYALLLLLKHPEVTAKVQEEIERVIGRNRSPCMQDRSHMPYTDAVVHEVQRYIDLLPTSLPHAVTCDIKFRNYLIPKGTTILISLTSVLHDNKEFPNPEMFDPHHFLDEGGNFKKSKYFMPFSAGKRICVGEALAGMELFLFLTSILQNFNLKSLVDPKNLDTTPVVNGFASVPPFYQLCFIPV

Regarding `O=[N+]([O-])c1cc2nc(O)c(O)nc2cc1[N+](=O)[O-]`, the Potency result in test [1] and in [2] was “inactive” throughout.
Regarding `COC(=O)c1csc(C(=O)c2c[nH]c3ccccc23)n1`, the Potency entry in test [1] and in [2] was “inactive” in each case.
On to `C=C[C@H](N)CCC(=O)O`, for which the activity change, negative = inhibition in [3] (at 17.2 µM (top of the series)) was -1.55% (inactive); in [3] (at 38 µM (top of the series)) it was 6.29% (inactive); in test [5] (at 17.2 µM (top of the series)), -1.05% (inactive); in [5] (at 38 µM (top of the series)), 2.77% (inactive); in test [24] (at 25.7 µM (top of the series)), -2.99% (inactive); in test [24] (at 57.5 µM (top of the series)), -0.953% (inactive). The Potency entry in [4], in test [9], in test [10], in test [12], in test [13] and in test [14] was “inactive” throughout. The Potency entry in test [15], in [17], in test [19], in test [20], in test [21] and in [25] was “inactive” in each case. In addition, the Potency entry in test [26], in test [1] and in [2] was “inactive” throughout. The activity, negative = inhibition in test [6] (at 17.2 µM (top of the series)) was -1.55% (inactive); in test [6] (at 38 µM (top of the series)), -14.6% (inactive). In addition, the Potency in test [7] was > 46 µM (inactive) and > 20.6 µM (inactive); in test [8], > 46 µM (inactive) and > 20.6 µM (inactive). In addition, the molecule was classed as inactive in [11], in [16], in test [18], in [22] and in [23]. Moreover, the max response in [24] (measured here: cell count channel max response) is 3.82% and -3.83%; in test [24] (measured here: lipid channel max response), 1.97% and -5.49%.
As for `NC1(C(=O)O)CCc2cc(P(=O)(O)O)ccc21` (centres undefined), the Potency entry in test [1] and in test [2] was “inactive” in each case.
Consider `Nc1nc2c(ncn2[C@@H]2O[C@H](COP(=O)(O)OP(=O)(O)OP(=O)(O)O)[C@@H](O)C2O)c(=O)[nH]1` (some centres undefined), for which the Potency result in [1] and in [2] was “inactive” each time.
For the molecule `C[C@H](CCC(=O)O)C1CC[C@H]2C3CC[C@@H]4C[C@H](O)CC[C@]4(C)C3C[C@H](O)[C@]12C` (some centres undefined), the Potency entry in test [1] and in [2] was “inactive” in each case.
For `C=CCn1c(=O)c2c(nc(-c3ccccc3)n2C)n(C)c1=O`, the Potency result in test [1] and in [2] was “inactive” each time.
